Data from PubChem BioAssay (Tox21).
Values joined by “and” are separate entries in the source; they are usually repeats but may differ in a detail not shown here. Identical values can stand only once. Results filed as inconclusive are left out. Some structures have more than one record in an assay (separate samples or runs), and their calls can disagree. Active and inactive are the calls of the source. Unless noted, the call rests on the fitted dose curve.

Key:
[1] = qHTS assay to identify small molecule agonists of the peroxisome proliferator-activated receptor delta (PPARd) signaling pathway - cell viability counter screen (AID 743211; active means well fitted curve in the direction sought with a large enough effect in the repeat runs; an effect the other way counts as inactive or inconclusive; further: on the % scale 0 is the no-effect control and ±100 the full control effect; nearly all actives have a fitted effect of over 55% in size)
Method in brief: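 Read-out: CellTiter-Glo luminescence, 30 min RT, measured in the same wells as the beta-lactamase reporter. Cells: GeneBLAzer PPAR delta UAS-bla HEK293H, 3000 cells/well, compound exposure 17 h at 37C.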

[2] = molecular target: Peroxisome proliferator-activated receptor delta (Homo sapiens) (UniProt Q03181); assay: qHTS assay to identify small molecule agonists of the peroxisome proliferator-activated receptor delta (PPARd) signaling pathway (AID 743212); further: on the % scale 0 is the no-effect control and ±100 the full control effect
Sequence of Peroxisome proliferator-activated receptor delta (Homo sapiens) (Q03181 whole entry, looked up): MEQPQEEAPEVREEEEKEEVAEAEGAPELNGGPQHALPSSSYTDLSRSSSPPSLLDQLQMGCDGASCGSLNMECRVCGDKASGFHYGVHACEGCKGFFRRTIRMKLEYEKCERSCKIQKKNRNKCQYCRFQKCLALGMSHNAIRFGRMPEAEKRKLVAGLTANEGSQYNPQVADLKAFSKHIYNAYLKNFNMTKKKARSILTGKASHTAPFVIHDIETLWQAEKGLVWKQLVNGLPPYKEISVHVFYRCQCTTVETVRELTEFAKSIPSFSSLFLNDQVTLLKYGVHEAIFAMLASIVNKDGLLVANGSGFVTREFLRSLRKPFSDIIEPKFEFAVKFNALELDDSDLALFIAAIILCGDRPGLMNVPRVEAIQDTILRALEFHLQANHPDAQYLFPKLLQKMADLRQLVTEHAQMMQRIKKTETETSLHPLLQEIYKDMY
Method in brief: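 A PPARd-bla HEK293H line with beta-lactamase under an Upstream Activator Sequence is treated with compounds at 37 C. Substrate loading for 2 h at room temperature precedes the fluorescence measurement.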

[3] = qHTS assay to identify small molecule antagonists of the peroxisome proliferator-activated receptor delta (PPARd) signaling pathway - cell viability counter screen (AID 743213; active means well fitted curve in the direction sought with a large enough effect in the repeat runs; an effect the other way counts as inactive or inconclusive; further: on the % scale 0 is the no-effect control and ±100 the full control effect; nearly all actives have a fitted effect of over 50% in size)
Method in brief: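 HEK293H cells with the PPARd UAS-bla reporter, co-treated 17 h at 37 C with compounds and L165041 (300 nM final), were lysed with CellTiter-Glo. Luminescence indicated viable cell content.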

[4] = molecular target: Peroxisome proliferator-activated receptor delta (Homo sapiens) (UniProt Q03181); assay: qHTS assay to identify small molecule antagonists of the peroxisome proliferator-activated receptor delta (PPARd) signaling pathway (AID 743215; active means well fitted inhibition curve with a large enough effect in the signal ratio in the repeat runs, not every such curve was filed as active; the % refers to the signal ratio;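 further: cells stimulated with agonist L165041 at 300 nM final during compound exposure; series mostly up to about 62 µM; on the % scale 0 is the no-effect control and ±100 the full control effect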)
Method in brief: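 Antagonist-mode beta-lactamase reporter screen: HEK293H cells with UAS-bla under PPARd control, stimulated by 300 nM L165041 (final) alongside test compound for 17 h at 37 C, then FRET fluorescence after 2 h substrate incubation.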

[5] = qHTS assay to identify small molecule antagonists of the farnesoid-X-receptor (FXR) signaling pathway - cell viability counter screen (AID 743221; active means well fitted cell-killing curve with a large enough effect in the repeat runs, not every such curve was filed as active; further: on the % scale 0 is the no-effect control and ±100 the full control effect; nearly all actives have a fitted effect of over 50% in size)
Method in brief: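 HEK 293T FXR-bla cells, 5 h pre-incubation; compound + CDCA 50 uM final, 16 h, 37 C; beta-lactamase FRET read first, then CellTiter-Glo luminescence, 30 min RT.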

[6] = qHTS assay to identify small molecule agonists of the vitamin D receptor (VDR) signaling pathway - cell viability counter screen (AID 743224; active means well fitted curve in the direction sought with a large enough effect in the repeat runs; an effect the other way counts as inactive or inconclusive; further: series mostly up to about 63 µM; on the % scale 0 is the no-effect control and ±100 the full control effect; nearly all actives have a fitted effect of over 50% in size)
Method in brief: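 VDR-bla cell line, quantitative HTS format; 16 h compound incubation (37C, 5% CO2); ATP-based CellTiter-Glo luminescence measured in the reporter assay wells.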

[7] = qHTS assay to identify small molecule antagonists of the vitamin D receptor (VDR) signaling pathway - cell viability counter screen (AID 743225; active means well fitted curve in the direction sought with a large enough effect in the repeat runs; an effect the other way counts as inactive or inconclusive; further: nearly all actives have a fitted effect of over 50% in size; further: potency means the concentration at half of the fitted maximal effect)
Method in brief: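 Viability counter screen run in the same wells as the beta-lactamase reporter assay: HEK 293T VDR-UAS-bla cells, 16 h compound exposure at 37C with 3 nM (final) 1-alpha,25-dihydroxyvitamin D3. CellTiter-Glo luminescence, 30 min, room temperature.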

[8] = qHTS assay to identify small molecule agonists of the NFkB signaling pathway - cell viability counter screen (AID 1159515); further: series mostly up to about 61 µM; on the % scale 0 is the no-effect control and ±100 the full control effect; nearly all actives have a fitted effect of over 55% in size
Method in brief: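 Viability in NFkB-bla ME-180 cells was measured by CellTiter-Glo luminescence, 30 min room temperature, in wells already treated 5 hr with compounds and read for reporter FRET.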

[9] = qHTS assay to identify small molecule agonists of the endoplasmic reticulum stress response signaling pathway (AID 1159516; active means well fitted activation curve with a large enough effect in the signal ratio in the repeat runs, not every such curve was filed as active; the % refers to the signal ratio; further: on the % scale 0 is the no-effect control and ±100 the full control effect)
Method in brief: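 ER stress element reporter (bla) in HeLa. 1,500 cells/well, overnight attachment; 5 hr compound; 2 hr RT substrate; dual-emission fluorescence.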

[10] = qHTS assay to identify small molecule agonists of the endoplasmic reticulum stress response signaling pathway - cell viability counter screen (AID 1159517)
Method in brief: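 CellTiter-Glo was added to wells already read for beta-lactamase FRET, and luminescence was recorded 30 min later. Cells: ESRE-bla HeLa, 1,500 per well, compound exposure 5 hr at 37 C.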

[11] = qHTS assay to identify small molecule antagonists of the retinoid-related orphan receptor gamma (ROR-gamma) signaling pathway - cell viability counter screen (AID 1159520; active means well fitted curve in the direction sought with a large enough effect in the repeat runs; an effect the other way counts as inactive or inconclusive)
Method in brief: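 Tet-on ROR gamma CHO cells (1,000/well) were plated 4 hr, given compounds in DMSO for 2 hr at 37 C, then induced with 1 uM final doxycycline for 16 hr. Viability was read as ATP by CellTiter-Glo luminescence after 30 min.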

[12] = molecular target: Nuclear receptor ROR-gamma (Homo sapiens) (UniProt P51449); assay: qHTS assay to identify small molecule antagonists of the retinoid-related orphan receptor gamma (ROR-gamma) signaling pathway (AID 1159521; active means well fitted curve in the direction sought with a large enough effect in the repeat runs; an effect the other way counts as inactive or inconclusive)
Method in brief: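 Luminescence readout (ONE-Glo, 30 min RT) after 16 h doxycycline induction; loss of signal scored as antagonism. CHO cells with TET-inducible RORγ and RORE-LUC reporter; compounds added 2 h before 1 uM final doxycycline.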

[13] = qHTS assay to identify small molecule agonists of the AP-1 signaling pathway - cell viability counter screen (AID 1159525); further: nearly all actives have a fitted effect of over 55% in size
Method in brief: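 ME-180 AP-1-bla, 2500 cells/well, Opti-MEM + 0.5% dialyzed FBS; overnight 37 °C; cpd 15-pt titration, 5 h 37 °C; CellTiter-Glo 30 min RT; luminescence read; normalised to TOAB and DMSO controls.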

[14] = qHTS assay to identify small molecule agonists of the AP-1 signaling pathway (AID 1159526); further: on the % scale 0 is the no-effect control and ±100 the full control effect
[15] = molecular target: Retinoic acid receptor RXR-alpha (Homo sapiens) (UniProt P19793); assay: qHTS assay to identify small molecule agonists of the RXR signaling pathway (AID 1159527); further: nearly all actives have a fitted effect of over 35% in size; further: potency means the concentration at half of the fitted maximal effect
Sequence of Retinoic acid receptor RXR-alpha (Homo sapiens) (P19793 whole entry, looked up): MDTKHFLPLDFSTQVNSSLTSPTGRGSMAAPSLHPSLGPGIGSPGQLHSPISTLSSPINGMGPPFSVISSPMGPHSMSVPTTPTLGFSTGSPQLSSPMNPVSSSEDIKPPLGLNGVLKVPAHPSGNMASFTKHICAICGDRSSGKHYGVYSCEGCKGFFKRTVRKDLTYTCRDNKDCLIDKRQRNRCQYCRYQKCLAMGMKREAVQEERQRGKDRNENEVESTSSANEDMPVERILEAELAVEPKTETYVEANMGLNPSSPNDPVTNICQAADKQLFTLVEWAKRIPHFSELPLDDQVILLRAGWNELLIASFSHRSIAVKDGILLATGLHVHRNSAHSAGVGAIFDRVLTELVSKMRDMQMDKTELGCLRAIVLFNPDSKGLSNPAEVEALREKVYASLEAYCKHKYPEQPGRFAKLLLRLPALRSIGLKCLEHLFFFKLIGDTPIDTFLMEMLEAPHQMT
Method in brief: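 Agonist mode; 9-cis retinoic acid positive control. HEK 293T UAS-bla reporter cells, 2% charcoal-stripped FBS, 16 hr compound exposure at 37 C/5% CO2. LiveBLAzer B/G FRET substrate 2 hr RT; ex 405, em 460/530 nm.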

[16] = molecular target: Vitamin D3 receptor (Homo sapiens) (UniProt P11473); assay: qHTS assay to identify small molecule agonists of the vitamin D receptor (VDR) signaling pathway (AID 743222); further: on the % scale 0 is the no-effect control and ±100 the full control effect
Sequence of Vitamin D3 receptor (Homo sapiens) (P11473 whole entry, looked up): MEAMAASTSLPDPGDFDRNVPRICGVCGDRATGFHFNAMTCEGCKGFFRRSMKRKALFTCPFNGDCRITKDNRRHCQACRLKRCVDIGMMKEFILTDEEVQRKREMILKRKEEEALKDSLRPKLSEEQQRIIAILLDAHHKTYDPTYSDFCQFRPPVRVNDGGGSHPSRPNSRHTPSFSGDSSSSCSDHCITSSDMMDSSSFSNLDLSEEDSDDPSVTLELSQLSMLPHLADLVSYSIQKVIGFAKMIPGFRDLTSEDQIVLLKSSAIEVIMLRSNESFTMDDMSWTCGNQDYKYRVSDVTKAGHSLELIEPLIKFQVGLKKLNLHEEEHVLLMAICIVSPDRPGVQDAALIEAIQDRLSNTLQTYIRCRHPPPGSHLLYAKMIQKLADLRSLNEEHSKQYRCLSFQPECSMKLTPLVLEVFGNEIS
Method in brief: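 Agonist activity measured in VDR-bla reporter cells. Exposure 16 h, 37C, 5% CO2; detection by B/G FRET substrate, 2 h RT.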

[17] = molecular target: Vitamin D3 receptor (Homo sapiens) (UniProt P11473); assay: qHTS assay to identify small molecule antagonists of the vitamin D receptor (VDR) signaling pathway (AID 743223; active means well fitted inhibition curve with a large enough effect in the signal ratio in the repeat runs, not every such curve was filed as active; the % refers to the signal ratio; further: on the % scale 0 is the no-effect control and ±100 the full control effect)
Method in brief: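 Beta-lactamase reporter read-out: FRET substrate fluorescence after 2 h at room temperature, following 16 h exposure of VDR-bla cells to test compound plus 3 nM (final) 1alpha,25-dihydroxyvitamin D3 agonist at 37C.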

[18] = molecular target: Bile acid receptor (Homo sapiens) (UniProt Q96RI1); assay: qHTS assay to identify small molecule antagonists of the farnesoid-X-receptor (FXR) signaling pathway (AID 743217; active means well fitted inhibition curve with a large enough effect in the signal ratio in the repeat runs, not every such curve was filed as active; the % refers to the signal ratio; further: on the % scale 0 is the no-effect control and ±100 the full control effect)
Sequence of Bile acid receptor (Homo sapiens) (Q96RI1 whole entry, looked up): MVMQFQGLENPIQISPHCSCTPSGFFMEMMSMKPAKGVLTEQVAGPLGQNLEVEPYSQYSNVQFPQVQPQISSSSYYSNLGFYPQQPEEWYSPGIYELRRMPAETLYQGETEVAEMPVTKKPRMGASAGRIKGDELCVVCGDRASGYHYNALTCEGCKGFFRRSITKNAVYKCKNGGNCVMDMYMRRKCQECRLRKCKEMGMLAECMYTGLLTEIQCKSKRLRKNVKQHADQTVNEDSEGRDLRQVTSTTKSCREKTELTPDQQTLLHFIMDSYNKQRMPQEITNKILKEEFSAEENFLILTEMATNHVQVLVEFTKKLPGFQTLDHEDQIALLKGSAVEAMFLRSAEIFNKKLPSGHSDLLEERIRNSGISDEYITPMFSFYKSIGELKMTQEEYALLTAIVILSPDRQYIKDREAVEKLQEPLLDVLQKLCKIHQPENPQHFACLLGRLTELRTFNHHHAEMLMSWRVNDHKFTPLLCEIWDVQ
Method in brief: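 Beta-lactamase reporter under UAS control in HEK 293T cells; compound exposure 16 h at 37 °C in the presence of chenodeoxycholic acid (50 uM final); signal from B/G FRET substrate after 2 h at room temperature.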

[19] = qHTS assay to identify small molecule agonists of the farnesoid-X-receptor (FXR) signaling pathway - cell viability counter screen (AID 743218; active means well fitted curve in the direction sought with a large enough effect in the repeat runs; an effect the other way counts as inactive or inconclusive; further: on the % scale 0 is the no-effect control and ±100 the full control effect; nearly all actives have a fitted effect of over 45% in size)
Method in brief: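 In GeneBLAzer FXR-UAS-bla HEK 293T cells, compounds act for 16 h at 37 C. Cell viability is then scored in the reporter wells by CellTiter-Glo, 30 min at RT, luminescence.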

[20] = molecular target: Bile acid receptor (Homo sapiens) (UniProt Q96RI1); assay: qHTS assay to identify small molecule agonists of the farnesoid-X-receptor (FXR) signaling pathway (AID 743220; active means well fitted activation curve with a large enough effect in the signal ratio in the repeat runs, not every such curve was filed as active; the % refers to the signal ratio; further: on the % scale 0 is the no-effect control and ±100 the full control effect)
Method in brief: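 Beta-lactamase reporter under UAS control in GeneBLAzer FXR HEK 293T cells (5000/well) measured with LiveBLAzer FRET substrate after 2 h at room temperature. Compound exposure lasted 16 h at 37C.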

CN1C(=O)CN=C(c2ccccc2)c2cc([N+](=O)[O-])ccc21
inactive: Potency [1] | outcome [2] | Potency [3] | Potency [4] | Potency [5] | Potency [6] | Potency [7] | Potency [8] | Potency [9] | Potency [10] | Potency [11] | Potency [12] | Potency [13] | Potency [14] | Potency [15]

CCCCCCCCCCCCN=C(N)N
inactive: activity change, negative = cytotoxicity [1] -26.8% [at 2.7 µM] | activation [2] 6.16% [at 2.7 µM] | viability change, negative = cytotoxic [3] -15.8% [at 2.83 µM] | activity change, negative = cytotoxicity [5] -27.4% [at 2.69 µM] | activation [16] -0.533% [at 2.71 µM] | activity change, negative = inhibition [17] 3.88% [at 3.11 µM] | viability change, negative = cytotoxic [7] -22.1% [at 3.11 µM] | activity, negative = cytotoxic [8] -2.48% [at 3.12 µM] | activation [9] 0.217% [at 3.11 µM] | activity change, negative = cytotoxicity [10] 5.11% [at 3.11 µM] | activity, negative = cytotoxicity [11] -5.37% [at 3.27 µM] | activity change, negative = inhibition [12] -12% [at 3.27 µM] | viability change, negative = cytotoxic [13] -1.76% [at 2.72 µM] | activation [14] 1.6% [at 2.72 µM] | activation [15] 1.85% [at 2.71 µM]

N#CC(C#N)=C(C#N)C#N
inactive: Potency [1] | outcome [2] | Potency [4] | Potency [5] | outcome [16] | Potency [17] | Potency [6] | Potency [8] | Potency [9] | Potency [10] | Potency [11] | Potency [12] | Potency [13] | Potency [14] | Potency [15]

CCOc1cccc(C2(N3CCN(c4ccccc4)CC3)CCC(C)CC2)c1 (configuration not stated)
inactive: Potency [1] | outcome [2] | Potency [3] | Potency [4] | Potency [5] | outcome [16] | Potency [17] | Potency [7] | Potency [8] | Potency [9] | Potency [10] | Potency [11] | Potency [12] | Potency [13] | Potency [14] | Potency [15]

Cc1ccccc1
inactive: Potency [1] | outcome [2] | Potency [3] | Potency [4] | Potency [5] | Potency [17] | Potency [6] | Potency [8] | Potency [9] | Potency [10] | Potency [11] | Potency [12] | Potency [13] | Potency [14] | Potency [15]

C[N+]1(CCC(C(N)=O)(c2ccccc2)c2ccccc2)CCCCC1
inactive: Potency [1] | outcome [2] | Potency [4] | Potency [18] | Potency [5] | Potency [7] | Potency [8] | Potency [9] | Potency [10] | Potency [11] | Potency [12] | Potency [13] | Potency [14] | Potency [15]

Clc1ccccc1
inactive: Potency [1] | outcome [2] | Potency [19] | Potency [5] | outcome [16] | Potency [6] | Potency [7] | Potency [8] | Potency [9] | Potency [10] | Potency [11] | Potency [12] | Potency [13] | Potency [14] | Potency [15]

CC(C)(C)N(NC(=O)c1ccc(Cl)cc1)C(=O)c1ccccc1
inactive: Potency [1] | outcome [2] | Potency [3] | Potency [4] | Potency [18] | Potency [19] | Potency [5] | outcome [16] | Potency [17] | Potency [6] | Potency [8] | Potency [9] | Potency [10] | Potency [11] | Potency [12] | Potency [13] | Potency [14] | Potency [15]

NC(=S)c1c(Cl)cccc1Cl
inactive: Potency [1] | outcome [2] | Potency [3] | Potency [4] | Potency [19] | Potency [5] | Potency [6] | Potency [8] | Potency [9] | Potency [10] | Potency [11] | Potency [12] | Potency [13] | Potency [14] | Potency [15]

CC(C)C1(C)N=C(c2ncccc2C(=O)O)NC1=O (configuration not stated)
active: Potency [15] 43.5 µM
inactive: Potency [1] | outcome [2] | Potency [3] | Potency [4] | Potency [18] | Potency [19] | outcome [20] | Potency [5] | outcome [16] | Potency [17] | Potency [6] | Potency [7] | Potency [8] | Potency [9] | Potency [10] | Potency [11] | Potency [12] | Potency [13] | Potency [14]

CCCCC(CC)COC(=O)c1c(Br)c(Br)c(Br)c(Br)c1C(=O)OCC(CC)CCCC (configuration not stated)
inactive: Potency [1] | outcome [2] | Potency [3] | Potency [4] | Potency [18] | Potency [19] | outcome [20] | Potency [5] | Potency [17] | Potency [6] | Potency [8] | Potency [9] | Potency [10] | Potency [11] | Potency [12] | Potency [13] | Potency [14] | Potency [15]

CCCCCCCCCCCCN(C)C
inactive: Potency [1] | outcome [2] | Potency [3] | Potency [4] | Potency [18] | Potency [5] | Potency [17] | Potency [6] | Potency [7] | Potency [8] | Potency [9] | Potency [10] | Potency [11] | Potency [12] | Potency [13] | Potency [14] | Potency [15]

c1ccc2c(c1)sc1ccccc12
inactive: Potency [1] | outcome [2] | Potency [3] | Potency [4] | Potency [18] | Potency [19] | Potency [5] | outcome [16] | Potency [6] | Potency [8] | Potency [9] | Potency [10] | Potency [11] | Potency [12] | Potency [13] | Potency [14] | Potency [15]
inactive and 19 µM (active): Potency [7]

O=C1NC(=O)C(=O)C(=O)N1
inactive: Potency [1] | outcome [2] | Potency [3] | Potency [4] | Potency [18] | Potency [19] | outcome [20] | Potency [5] | outcome [16] | Potency [17] | Potency [6] | Potency [7] | Potency [8] | Potency [9] | Potency [10] | Potency [11] | Potency [12] | Potency [13] | Potency [14] | Potency [15]

C1CS1
inactive: Potency [1] | outcome [2] | Potency [3] | Potency [4] | Potency [19] | Potency [5] | Potency [8] | Potency [9] | Potency [10] | Potency [11] | Potency [12] | Potency [13] | Potency [14] | Potency [15]

O=C=NC1CCCCC1
inactive: Potency [1] | outcome [2] | Potency [4] | Potency [18] | outcome [20] | Potency [5] | Potency [17] | Potency [6] | Potency [7] | Potency [8] | Potency [9] | Potency [10] | Potency [11] | Potency [12] | Potency [13] | Potency [14] | Potency [15]
